Inhibition data for 91 molecules are collected here from PubChem BioAssay AID1209 (Sanford-Burnham Center for Chemical Genomics, 2008).

Among all 190,000 compounds or so, about 810 (0.43%) were called active. The sample as a whole holds a higher share of actives than the screen did. A number with no mark means an inactive call. Cut-off read from the data, not from the text of the source: active = inhibition above about 50%; inactive = the rest.

One may read the inhibition as the drop in the measured response relative to a control, in per cent.

For this assay, the target named is Mannose-6-phosphate isomerase (Homo sapiens) (UniProt P34949). Briefly: MPI enzyme activity inhibition – biochemical, fluorescence intensity, coupled assay, primary screen (AID 1209).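 Note: plate controls were DMSO vehicle for no effect and wells lacking substrate for full effect.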 As to conditions: purified PMI enzyme, at 20 µM, active compounds read high.
Mannose-6-phosphate isomerase (Homo sapiens), sequence (P34949 whole entry, looked up): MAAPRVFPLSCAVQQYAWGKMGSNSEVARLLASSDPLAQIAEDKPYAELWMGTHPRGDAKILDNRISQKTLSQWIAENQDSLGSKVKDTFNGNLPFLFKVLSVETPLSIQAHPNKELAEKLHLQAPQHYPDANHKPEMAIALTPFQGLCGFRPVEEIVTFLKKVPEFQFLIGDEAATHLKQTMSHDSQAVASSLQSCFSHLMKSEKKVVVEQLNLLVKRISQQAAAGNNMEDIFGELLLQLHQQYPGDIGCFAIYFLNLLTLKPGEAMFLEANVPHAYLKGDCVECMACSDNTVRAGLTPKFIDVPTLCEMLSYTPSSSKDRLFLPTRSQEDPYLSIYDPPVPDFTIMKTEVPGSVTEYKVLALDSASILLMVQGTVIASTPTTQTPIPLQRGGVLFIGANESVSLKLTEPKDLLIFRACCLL
Take `CCOC(=O)c1c(NCC2CCCO2)c2ccccc2[nH]c1=O` (stereo unspecified): the inhibition was -8.8%.

For `N#C/C(C(=O)N1CCCCC1)=C1/N=C(N)c2ccccc21`, the inhibition is -1.3%.

As to `CCOC(=O)c1sc(NC(=O)/C=C/c2ccccc2)nc1C`, the inhibition is -6.9%.

Turning to `FC(F)Oc1ccc(NC(=S)NN2CCOCC2)cc1`, the inhibition was -3.1%.

Regarding `O=C1NC(=O)/C(=C\c2ccc(O)cc2O)S1`, the inhibition was 53.5% (active).

With `CCCNCC(O)Cn1c2ccccc2n2c(=O)cc(C)c(C#N)c12` (stereo unspecified), the inhibition is -6%.

Turning to `Cc1cc2c(cc1C)N(C(=O)CSc1nncn1C)C(C)(C)c1ssc(=S)c1-2`, the inhibition was 10.4%.

For `O=c1cc(O)c2sc(Nc3ccc(F)c(Cl)c3)nc2[nH]1`, the inhibition was 41.4%.

With `O=C1CCNc2ccc(-c3ccccc3)cc21`, the inhibition is 3.1%.

`COc1ccc(C2CC(=O)N3CN(c4ccccc4F)CSC3=C2C#N)cc1OC` (stereo unspecified): the inhibition is 34.9%.

For `O=C(CN1c2cccc3cccc(c23)S1(=O)=O)N1CCOCC1`, the inhibition is 1%.

Regarding `CCC(CC)NC(=O)COC(=O)CCC(=O)c1cccs1`, the inhibition was 4.9%.

As to `O=C(Cc1coc(-c2ccc(F)cc2)n1)N1CCOCC1`, the inhibition was 1%.

As for `COc1ccccc1N1CCN(CCCCOc2cccc3ccccc23)CC1`, the inhibition was -10.7%.

Turning to `CC(C)(C)c1nc(SCC(=O)N2CC(=O)Nc3ccccc32)c2ccccc2n1`, the inhibition is 3.4%.

In the case of `COc1ccc(C(=O)COC(=O)c2cccnc2Cl)c(OC)c1`, the inhibition was 0.1%.

Consider `Cc1ccc(-n2c(C)n[nH]c2=S)cc1`, for which the inhibition was 11.4%.

Turning to `CC1=C(C)/C(=N/OC(=O)c2cccc([N+](=O)[O-])c2)C=CC1=O`, the inhibition is 4.4%.

As to `O=c1c(O[C@@H]2O[C@H](CO)[C@@H](O)[C@H](O)[C@H]2O)c(-c2ccc(O)c(O)c2)oc2cc(O)cc(O)c12`, the inhibition was 62.8% (active).

Consider `O=C(NCc1cccs1)c1cccc(Nc2nc3ccc(Br)cc3[nH]2)c1`, for which the inhibition was 15.4%.

Turning to `COc1ccc2c(c1)c(=O)c(C(=O)c1ccc(C)cc1)cn2CC(=O)Nc1ccc(F)cc1`, the inhibition was 3.6%.

As for `COC(=O)C1Sc2[nH]c(=O)sc2C2c3ccccc3OC(=O)C12` (stereo unspecified), the inhibition is 10.6%.

`Cc1ccc2cc(C(c3nnnn3C3CCCC3)N3CCOCC3)c(=O)[nH]c2c1C` (stereo unspecified): the inhibition is -2.5%.

With `CC1(C)CC(=O)c2sc(NC(=O)c3ccc4ncsc4c3)nc2C1`, the inhibition was -7.8%.

Turning to `CCNc1ccc(C(=O)OCC(=O)NCCN2C(=O)CSC2=O)cc1[N+](=O)[O-]`, the inhibition is -6.6%.

Regarding `COc1ccc(/C=C(\CC(=O)O)c2nc3ccccc3o2)cc1`, the inhibition is -27.3%.

Consider `O=c1nc(-c2ccccc2)c2ccccc2[nH]1`, for which the inhibition is 10.3%.

`CS(=O)(=O)N1CCN(C2CCN(Cc3ccccc3)CC2)CC1`: the inhibition is -0.6%.

As for `Cc1ccc(NCC(=O)N/N=C/c2c[nH]c3ccccc23)cc1`, the inhibition is 0%.

In the case of `CCOCc1[nH]c(=S)[nH]c(=O)c1Cc1ccc(OCC(C)C)cc1`, the inhibition was -4%.

Consider `N#CC(C(=O)NC1CCCCC1)c1nc2ccccc2nc1N1CCN(c2ccc(F)cc2)CC1` (stereo unspecified), for which the inhibition was 7.4%.

Consider `Cc1ccc(C2=NC(=O)/C(=C/c3cc(O)c(O)c(Br)c3)S2)cc1`, for which the inhibition is 81.3% (active).

Turning to `O=C1CCC([N+](=O)[O-])C(c2cccc3ccccc23)N1` (stereo unspecified), the inhibition was 101% (active).

For `Cc1ccc2oc(-c3ccccc3C(=O)O)cc(=O)c2c1`, the inhibition is -3.3%.

For the molecule `Cc1[nH]n(-c2ccccc2)c(=S)c1C=NCCCN=Cc1c(C)[nH]n(-c2ccccc2)c1=S`, the inhibition is -3.9%.

For the molecule `Oc1ccccc1-c1csc(-c2ccccc2)n1`, the inhibition is 12.8%.

Turning to `COc1ccc(NC(=S)Nc2ccc3nccnc3c2)cc1`, the inhibition was 83.8% (active).

For the molecule `O=C(NCC(O)c1ccc([N+](=O)[O-])cc1)c1cccc(S(=O)(=O)N2CCCC2)c1` (stereo unspecified), the inhibition was 7.8%.

As for `CCCn1c(NCc2ccccc2NS(=O)(=O)c2ccc(C)cc2)nc2ccccc21`, the inhibition is 27.9%.

Turning to `CC(=O)OCCCNc1cc(Sc2ccc(Cl)cc2)c2nonc2c1[N+](=O)[O-]`, the inhibition was 30.1%.

For `Cc1cccc(C)c1NC(=O)C1c2cccc[n+]2CC(=O)N1Cc1cccs1` (stereo unspecified), the inhibition was -7.5%.

`CCOC(=O)c1sc(/N=C/c2c(O)ccc3ccccc23)cc1C`: the inhibition is 58.3% (active).

As for `Oc1ccc(/C=N/NC(=S)NCCN2CCOCC2)c(O)c1`, the inhibition was -8.8%.

For `COc1ccc(CCNC(=O)c2nnn(-c3cccc(C)c3)c2N)cc1OC`, the inhibition is 4.4%.

For `COc1cccc(C2CC(=O)N3CN(c4ccccc4F)CSC3=C2C#N)c1` (stereo unspecified), the inhibition was 16%.

Regarding `O=C(Cn1cncn1)NCCCc1ccccc1`, the inhibition is 4.2%.

Regarding `COc1cccc(NC(=O)c2ccc(-c3ccccc3[N+](=O)[O-])o2)c1`, the inhibition was -13.3%.

For the molecule `O=c1cc(-c2ccc(O)c(O)c2)oc2c(C3O[C@H](CO)[C@@H](O)[C@H](O)[C@H]3O)c(O)cc(O)c12` (stereo partly specified), the inhibition is 51.9% (active).

Regarding `O=C1CCC([N+](=O)[O-])C(c2ccccc2Cl)N1` (stereo unspecified), the inhibition was 2.8%.

As for `CC(C)c1ccc(C2CC(=O)N3CN(C)CSC3=C2C#N)cc1` (stereo unspecified), the inhibition is 40.6%.

Consider `COc1cc(/C=N/NC(=O)c2ccncc2)ccc1OCCN1CCCCC1`, for which the inhibition is -4.3%.

In the case of `C[C@H]1CC[C@H]2C(=O)N3[C@H](c4cccc(N5CCCC5=O)c4)[C@@H](C)CC[C@H]3C(=O)N2[C@@H]1c1cccc(N2CCCC2=O)c1`, the inhibition was -17.4%.

As for `O=C(/C=C/c1c(Cl)cccc1Cl)NCCc1ccccc1`, the inhibition is -10%.

Regarding `CCCN1CCCc2cc(CN)ccc21`, the inhibition is 50.7% (active).

As to `CC(C)=C1SC(N2CCN(c3ccc(Cl)cc3)CC2)=NC1=O`, the inhibition was 0.9%.

With `Brc1ccc(N=Cc2ccccn2)cc1`, the inhibition is -9.1%.

With `Cc1cc(C)n2nc(SCCOc3ccccc3F)nc2n1`, the inhibition was -4.9%.

Regarding `CCN(C(=O)c1cn(CC)c(=O)c2cc(OC)c(OC)cc12)c1ccccc1C`, the inhibition is 5.3%.

On to `Oc1ccc(C2N=C(c3ccccc3)NC(c3ccccc3)=N2)cc1`, for which the inhibition is 3.9%.

As for `COc1ccc(CC2(C)OC(c3ccc(Cl)cc3)=NN2C(C)=O)cc1` (stereo unspecified), the inhibition was 19%.

Regarding `CSc1ccccc1NC(=O)CN(C)Cc1ccc(Br)cc1`, the inhibition is 16%.

With `CCS(=O)(=O)c1ccc2oc(Nc3ccc(C(C)C)cc3)nc2c1`, the inhibition is 63.4% (active).

With `COc1ccc(-c2nc(N)n[nH]2)cc1OC`, the inhibition is 2.2%.

As for `C=CCN(CC=C)C(=O)Nc1ccc2nc(C)sc2c1`, the inhibition was 8.1%.

Turning to `O=c1[nH]c2ccccc2n2c(-c3ccncc3)nnc12`, the inhibition was 1.8%.

As to `CCN(CC)S(=O)(=O)c1ccc2c(c1)nc(CCC(=O)Nc1ccc(N3CCOCC3)cc1)n2C`, the inhibition was 3.7%.

Regarding `CCOC(=O)c1sc(/N=C/c2ccc(O)cc2O)cc1C`, the inhibition is 28.9%.

Consider `CC(C)(C)c1ccc(C(=O)NNC(=S)NCC2CCCO2)cc1` (stereo unspecified), for which the inhibition is -0.9%.

`Cc1cccc(-n2nnc(C(=O)NCc3ccco3)c2N)c1`: the inhibition was -18.8%.

`O=c1c(-c2ccc(O)cc2)coc2cc(OC3OC(CO)C(O)C(O)C3O)ccc12` (stereo unspecified): the inhibition was -7.2%.

`COC(=O)C1=C(C(=O)OC)SC(=C2C(=S)C(C)(C)N(C(=O)C3CC3)c3ccccc32)S1`: the inhibition was 71.6% (active).

In the case of `COc1cc(OC)c(C2CC(=O)N3CN(c4ccccc4)CSC3=C2C#N)cc1OC` (stereo unspecified), the inhibition is 41.2%.

As to `COc1ccc(/C=N/NC(=O)CCN2CCN(c3ccccc3)CC2)c(OC)c1OC`, the inhibition is -3.2%.

Regarding `Cc1ccc2c(c1)cc(CN(Cc1ccc3c(c1)OCO3)S(=O)(=O)c1ccccc1)c1nnnn12`, the inhibition is 12.1%.

With `COc1ccc(C(=O)CNc2ccc3ccccc3c2)cc1`, the inhibition was 76.9% (active).

As for `NC(=O)c1c(NC(=S)Nc2ccc(F)cc2)sc2c1CCCC2`, the inhibition was 18.7%.

Turning to `CCOc1ccc(CCNC(=O)COC(=O)c2cccc(OC)c2O)cc1OCC`, the inhibition was 5.3%.

As for `O=[N+]([O-])c1cc(/C=N/NC(=S)Nc2ccccc2Cl)ccc1Cl`, the inhibition was -6.9%.

For `O=[N+]([O-])c1cccc(N=Cc2sc3ccccc3c2O)c1`, the inhibition is 13.3%.

On to `N#CCSCC(=O)Nc1ccccc1`, for which the inhibition was 7.9%.

As to `Nc1scc2c(C(=O)N/N=C/c3ccc(Cl)cc3)nn(-c3ccccc3)c(=O)c12`, the inhibition was 69.6% (active).

For the molecule `Cc1cccnc1NC(=O)C1CCN(S(=O)(=O)c2c(C)noc2/C=C/c2ccco2)CC1`, the inhibition is 50.7% (active).

With `CCOC(=O)c1sc(N)c(C(N)=O)c1C`, the inhibition is 64.3% (active).

As to `Oc1ccc(/C=N/Nc2ccc(C(F)(F)F)cn2)cc1O`, the inhibition is 61.6% (active).

`Cc1c([N+](=O)[O-])ccc(S(=O)(=O)N2CCC(C(N)=O)CC2)c1C`: the inhibition is 10.6%.

On to `COC(=O)c1cc(-c2ccccc2)n[nH]1`, for which the inhibition is 7.7%.

For the molecule `O=C(Nc1nnc(COc2ccc(Cl)cc2)s1)c1ccco1`, the inhibition was 62.4% (active).

With `C=CCNC(=O)/C(=C/c1ccccc1OCC)NC(=O)c1ccccc1`, the inhibition was 3.5%.

For `COc1ccc(N2CCC(CNC(=S)Nc3cccc(OC)c3)C2)cc1` (stereo unspecified), the inhibition was 29.7%.

Consider `O=C(NCCc1c[nH]c2ccccc12)C(=O)NCC1OCCN1S(=O)(=O)c1ccc(Cl)cc1` (stereo unspecified), for which the inhibition is 10%.

Take `CC(NC(=O)/C=C/c1ccco1)c1nc2ccccc2n1Cc1c(Cl)cccc1Cl` (stereo unspecified): the inhibition was -4.3%.
